Measurements taken from PubChem BioAssay (EPA / NIEHS).
Activity calls are given as the source filed them. Rule for the calls: active = hit-call score of the fitted dose curve at least 0.9, where 1 is the maximum; inactive = score below 0.9.

Tests used:
[1] = read-out: TIMP metallopeptidase inhibitor 2 (TIMP2), TIMP2 (gene 7077); assay: BSK_KF3CT_TIMP2: BioMAP Diversity Plus: KF3CT Assay for TIMP metallopeptidase inhibitor 2 (TIMP2) Biomarker Activity (AID 2283071); settings: primary human keratinocytes with fibroblasts; actives raise or lower the signal
Method in brief: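 Keratinocyte–fibroblast co-culture, 24 h exposure; TIMP-2 ELISA, DMSO-normalised bidirectional fit. Parallel SRB (0.1%, TCA-fixed, 560 nm) total-protein staining gauges cytotoxicity.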

[2] = read-out: Transforming growth factor beta 1 (TGFb1), TGFB1 (gene 7040); assay: BSK_KF3CT_TGFb1: BioMAP Diversity Plus: KF3CT Assay for Transforming growth factor beta 1 (TGFb1) Biomarker Activity (AID 2283072); settings: primary human keratinocytes with fibroblasts; actives raise or lower the signal
Method in brief: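 Signal changes in either direction, relative to DMSO, define activity here. TGF-b1 is read by ELISA from a human keratinocyte-fibroblast co-culture 24 h post-dose.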

[3] = read-out: C-C motif chemokine 2 (Homo sapiens) (UniProt P13500); assay: BSK_KF3CT_MCP1: BioMAP Diversity Plus: KF3CT Assay for Monocyte Chemoattractant Protein 1 (MCP1/CCL2) Biomarker Activity (AID 2283073); settings: primary human keratinocytes with fibroblasts; actives raise or lower the signal
Method in brief: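 Biomarker MCP-1 is measured by ELISA in primary human keratinocytes co-cultured with foreskin fibroblasts, 24 h after chemical treatment; DMSO serves as the negative control and activity baseline.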

[4] = read-out: Matrix Metallopeptidase 9 (MMP9), MMP9 (gene 4318); assay: BSK_KF3CT_MMP9: BioMAP Diversity Plus: KF3CT Assay for Matrix Metallopeptidase 9 (MMP9) Biomarker Activity (AID 2283074); settings: primary human keratinocytes with fibroblasts; actives raise or lower the signal;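 for AC50: MMP9 protein level quantified by ELISA in the co-culture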
Method in brief: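 Human keratinocyte and foreskin fibroblast co-culture exposed to chemicals for 24 h; MMP9 biomarker measured by ELISA, bidirectional fitting relative to DMSO; cytotoxicity tracked by SRB total protein staining in parallel cultures.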

[5] = read-out: urokinase plasminogen activator (uPA), PLAU (gene 5328); assay: BSK_KF3CT_uPA: BioMAP Diversity Plus: KF3CT Assay for urokinase plasminogen activator (uPA) Biomarker Activity (AID 2283075); settings: primary human keratinocytes with fibroblasts; actives raise or lower the signal
Method in brief: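 Primary human keratinocyte/foreskin fibroblast co-culture exposed to chemical; uPA measured by ELISA at 24 h. Bidirectional fit versus DMSO, with parallel SRB total-protein staining for cytotoxicity.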

[6] = read-out: CD40, CD40 (gene 958); assay: BSK_LPS_CD40: BioMAP Diversity Plus: LPS Assay for CD40 Biomarker Activity (AID 2283076); settings: primary human HUVEC with PBMC; actives raise or lower the signal
Method in brief: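 Using a multiplexed primary human co-culture (umbilical vein endothelium plus PBMC), CD40 was read by ELISA 24 h after dosing, with cytotoxicity tracked by sulforhodamine B staining of parallel cultures and activity fitted bidirectionally versus DMSO.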

[7] = read-out: E-selectin (Homo sapiens) (UniProt P16581); assay: BSK_LPS_Eselectin: BioMAP Diversity Plus: LPS Assay for Eselectin Biomarker Activity (AID 2283077); settings: primary human HUVEC with PBMC; actives raise or lower the signal
Method in brief: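 Dose chemical onto LPS-driven HUVEC/PBMC co-culture; after 24 h, run ELISA for E-selectin; fit up- and down-going responses relative to DMSO control.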

[8] = read-out: Interleukin-8 (IL8), CXCL8 (gene 3576); assay: BSK_LPS_IL8: BioMAP Diversity Plus: LPS Assay for Interleukin-8 (IL8) Biomarker Activity (AID 2283078); settings: primary human HUVEC with PBMC; actives raise or lower the signal
Method in brief: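 In this LPS system, chemical-treated human umbilical vein endothelium/PBMC co-cultures were harvested at 24 h for IL-8 ELISA.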

[9] = BSK_LPS_SRB: Viability Assessment in the BioMAP Diversity Plus: LPS Assay (AID 2283079); settings: primary human HUVEC with PBMC;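 note: total protein by sulforhodamine B absorbance as a cytotoxicity measure; measured one day after compound addition; fitted in both directions against DMSO so loss or gain of signal counts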
Method in brief: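 Cytotoxicity endpoint in human endothelial–PBMC co-culture: 24 h exposure, then SRB (0.1%) staining, 560 nm read.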

[10] = read-out: Interleukin-1 alpha (IL1a), IL1A (gene 3552); assay: BSK_LPS_IL1a: BioMAP Diversity Plus: LPS Assay for Interleukin-1 alpha (IL1a) Biomarker Activity (AID 2283080); settings: primary human HUVEC with PBMC; actives raise or lower the signal
Method in brief: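 Primary human HUVEC and PBMC co-culture stimulated with LPS is dosed and harvested at 24 h. Both increases and decreases in ELISA-measured IL-1a are scored relative to DMSO.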

[11] = read-out: Monocyte Chemoattractant Protein-1 (MCP1), CCL2 (gene 6347); assay: BSK_LPS_MCP1: BioMAP Diversity Plus: LPS Assay for Monocyte Chemoattractant Protein-1 (MCP1) Biomarker Activity (AID 2283081); settings: primary human HUVEC with PBMC; actives raise or lower the signal;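 for AC50: secreted MCP-1 protein quantified by ELISA in culture supernatant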
Method in brief: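 Values derive from bidirectional fitting against DMSO of ELISA-measured MCP-1 in a human primary endothelial and mononuclear cell co-culture, 24 h after chemical addition under LPS activation.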

[12] = BSK_LPS_PGE2: BioMAP Diversity Plus: LPS Assay for Prostaglandin E2 (PGE2) Biomarker Activity (AID 2283082); settings: primary human HUVEC with PBMC; actives raise or lower the signal;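 for AC50: secreted prostaglandin E2 measured by ELISA in LPS-stimulated co-culture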
Method in brief: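 Endpoint derived from bidirectional curve fitting versus DMSO of ELISA-measured PGE2 in LPS-stimulated human primary vascular co-culture (HUVEC with PBMC) harvested at 24 h.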

[13] = read-out: Macrophage colony-stimulating factor (MCSF), CSF1 (gene 1435); assay: BSK_LPS_MCSF: BioMAP Diversity Plus: LPS Assay for Macrophage colony-stimulating factor (MCSF) Biomarker Activity (AID 2283083); settings: primary human HUVEC with PBMC; actives raise or lower the signal
Method in brief: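 Bidirectional fit versus DMSO of ELISA-measured M-CSF in co-cultured human umbilical vein endothelial cells and PBMC, sampled 24 h after dosing.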

[14] = read-out: Tissue Factor, F3 (gene 2152); assay: BSK_LPS_TissueFactor: BioMAP Diversity Plus: LPS Assay for Tissue Factor Biomarker Activity (AID 2283084); settings: primary human HUVEC with PBMC; actives raise or lower the signal
Method in brief: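 Read-out: CD142 ELISA, 24 h. System: LPS-driven human endothelial/PBMC co-culture. Analysis: up- or down-signal fitted against DMSO.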

[15] = read-out: Tumor necrosis factor (Homo sapiens) (UniProt P01375); assay: BSK_LPS_TNFa: BioMAP Diversity Plus: LPS Assay for Tumour Necrosis Factor alpha (TNFa) Biomarker Activity (AID 2283085); settings: primary human HUVEC with PBMC; actives raise or lower the signal
Method in brief: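 Primary human vascular co-culture of HUVEC and PBMC; TNFa ELISA 24 h after treatment, analysed as increase or decrease relative to DMSO control.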

[16] = read-out: CD40, CD40 (gene 958); assay: BSK_SAg_CD40: BioMAP Diversity Plus: SAg Assay for CD40 Biomarker Activity (AID 2283088); settings: primary human HUVEC with PBMC; actives raise or lower the signal
Method in brief: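 Endpoint derived by fitting increases or decreases versus DMSO controls. CD40 is detected by fluorescence ELISA in a human vascular co-culture of endothelium and PBMC at 24 h.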

[17] = read-out: CD69, CD69 (gene 969); assay: BSK_SAg_CD69: BioMAP Diversity Plus: SAg Assay for CD69 Biomarker Activity (AID 2283089); settings: primary human HUVEC with PBMC; actives raise or lower the signal;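 for AC50: cell surface CD69 protein quantified by ELISA with fluorescence detection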
Method in brief: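 Values derive from bidirectional fitting relative to DMSO vehicle. Cells: umbilical vein endothelium plus peripheral blood mononuclear cells, treated 24 h before fluorescent ELISA for CD69.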

[18] = read-out: Monocyte Chemoattractant Protein-1 (MCP1), CCL2 (gene 6347); assay: BSK_SAg_MCP1: BioMAP Diversity Plus: SAg Assay for Monocyte Chemoattractant Protein-1 (MCP1) Biomarker Activity (AID 2283090); settings: primary human HUVEC with PBMC; actives raise or lower the signal
Method in brief: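 MCP-1 levels in the endothelial–PBMC SAg co-culture were quantified by ELISA at 24 h post-dosing; both increases and decreases versus DMSO scored. Cytotoxicity monitored by SRB total protein in parallel cultures.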

[19] = read-out: CD38, CD38 (gene 952); assay: BSK_SAg_CD38: BioMAP Diversity Plus: SAg Assay for CD38 Biomarker Activity (AID 2283087); settings: primary human HUVEC with PBMC; actives raise or lower the signal
Method in brief: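 Fluorescence ELISA of cell-surface CD38 served as the read-out, with either increase or decrease fitted against DMSO controls. Cells were a human umbilical vein endothelium plus PBMC co-culture under SEB/TSST-1 stimulation, measured 24 h after dosing.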

[20] = read-out: Vascular cell adhesion molecule 1 (VCAM1), VCAM1 (gene 7412); assay: BSK_LPS_VCAM1: BioMAP Diversity Plus: LPS Assay for Vascular cell adhesion molecule 1 (VCAM1) Biomarker Activity (AID 2283086); settings: primary human HUVEC with PBMC; actives raise or lower the signal
Method in brief: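 Primary human vascular co-culture (umbilical vein endothelium plus PBMC) stimulated with LPS received chemical; 24 h later VCAM-1 was read by ELISA. Overt cytotoxicity was assessed by sulforhodamine B staining of parallel cultures at the same time point.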

Measured: AC50

Sequence of E-selectin (Homo sapiens) (P16581 whole entry, looked up): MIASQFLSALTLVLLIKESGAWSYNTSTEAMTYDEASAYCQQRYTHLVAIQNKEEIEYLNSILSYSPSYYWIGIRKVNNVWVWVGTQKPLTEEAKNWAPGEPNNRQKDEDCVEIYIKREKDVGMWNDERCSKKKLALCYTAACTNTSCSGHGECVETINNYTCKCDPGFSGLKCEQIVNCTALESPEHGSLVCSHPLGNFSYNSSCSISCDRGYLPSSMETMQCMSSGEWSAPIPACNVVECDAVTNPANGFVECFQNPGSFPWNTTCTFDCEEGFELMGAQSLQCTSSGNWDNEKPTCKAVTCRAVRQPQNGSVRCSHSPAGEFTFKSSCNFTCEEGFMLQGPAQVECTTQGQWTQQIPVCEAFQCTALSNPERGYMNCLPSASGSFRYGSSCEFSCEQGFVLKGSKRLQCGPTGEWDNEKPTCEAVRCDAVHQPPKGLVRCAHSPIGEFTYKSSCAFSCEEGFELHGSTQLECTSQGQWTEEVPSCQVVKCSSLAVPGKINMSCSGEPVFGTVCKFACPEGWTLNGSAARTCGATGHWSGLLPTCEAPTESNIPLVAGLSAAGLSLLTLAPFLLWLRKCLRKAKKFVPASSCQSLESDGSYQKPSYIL
Sequence of Tumor necrosis factor (Homo sapiens) (P01375 whole entry, looked up): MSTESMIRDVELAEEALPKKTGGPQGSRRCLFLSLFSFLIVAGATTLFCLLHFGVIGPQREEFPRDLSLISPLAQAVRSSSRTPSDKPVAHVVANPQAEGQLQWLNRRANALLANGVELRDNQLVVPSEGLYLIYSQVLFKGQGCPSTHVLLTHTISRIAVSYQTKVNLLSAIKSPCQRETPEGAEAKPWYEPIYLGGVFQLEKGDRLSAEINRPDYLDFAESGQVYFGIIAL

N#Cc1c(Cl)cccc1Cl
active: [7] 0.0841 µM
not listed: [19] | [20]
inactive: all other assays above

CSC(=O)c1c(C(F)F)nc(C(F)(F)F)c(C(=O)SC)c1CC(C)C
active: [6] 16.3 µM | [7] 5.05 µM | [9] 26.3 µM | [10] 15.1 µM | [13] 20 µM | [19] 20.8 µM | [16] 34 µM | [18] 13.9 µM
not listed: [8] | [20]
inactive: all other assays above

COC(=O)NS(=O)(=O)c1ccc(N)cc1
not listed: [19]
inactive: all other assays above

Clc1nc(Cl)nc(Nc2ccccc2Cl)n1
not listed: [19] | [20]
inactive: all other assays above

C=CCOC(=O)C(C)(C)OC(=O)c1cc(-n2c(=O)cc(C(F)(F)F)n(C)c2=O)ccc1Cl
active: [1] 27.9 µM | [3] 1.89 µM | [6] 6.73 µM | [13] 13.9 µM | [17] 6.29 µM
not listed: [16] | [19]
inactive: all other assays above

Cn1c(-c2ccccc2)cc(-c2ccccc2)[n+]1C
active: [1] 23.8 µM | [5] 12 µM | [16] 7.51 µM | [17] 2.99 µM | [18] 5.52 µM
not listed: [19]
inactive: all other assays above

CC1(C)CCC(=Cc2ccc(Cl)cc2)C1(O)Cn1cncn1 (centres undefined)
not listed: [19] | [20]
inactive: all other assays above

N#CN=C1SCCN1Cc1ccc(Cl)nc1
not listed: [19] | [20]
inactive: all other assays above

CC(C)=CC1C(C(=O)OCc2coc(Cc3ccccc3)c2)C1(C)C (centres undefined)
active: [7] 12.1 µM | [17] 11.4 µM | [18] 20 µM
not listed: [19]
inactive: all other assays above

CC(C)NC(=O)N1CC(=O)N(c2cc(Cl)cc(Cl)c2)C1=O
not listed: [19]
inactive: all other assays above

CCOC(=O)C(C)OC(=O)c1cc(Oc2ccc(C(F)(F)F)cc2Cl)ccc1[N+](=O)[O-] (centres undefined)
active: [4] 5.83 µM | [9] 6.48 µM | [12] 2.12 µM | [15] 3.73 µM | [16] 3.97 µM | [17] 12.8 µM
not listed: [5] | [19] | [20]
inactive: all other assays above

OC(c1ccc(Cl)cc1)(c1ccc(Cl)cc1)C(Cl)(Cl)Cl
active: [1] 9.48 µM | [2] 9.69 µM | [3] 11 µM | [4] 7.26 µM | [6] 30.5 µM | [7] 30.9 µM | [8] 30.6 µM | [10] 27.4 µM | [11] 30.6 µM | [12] 17.5 µM | [13] 29.5 µM | [14] 20 µM | [15] 30.8 µM | [20] 29.3 µM | [19] 29.7 µM | [16] 29.9 µM | [17] 30 µM | [18] 30.7 µM

CCOc1nc(C(Cl)(Cl)Cl)ns1
not listed: [3] | [19] | [20]
inactive: all other assays above

Nc1c(Cl)c(Cl)nc(C(=O)O)c1Cl
not listed: [5] | [20]
inactive: all other assays above
